Potency data for three compounds are collected here from PubChem BioAssay (NCATS).

Records with an inconclusive call do not appear. Entries that show only a call come without a potency. Active and inactive are the calls of the source. The call rests on the fitted dose curve; in most records, active means well fitted cell-killing curve with a large enough effect; inconclusive means small, poorly fitted or top-dose-only effect, or effect the other way; inactive means no such curve, though single readings can be large or run the other way.

The experiment in a line: Viability qHTS for spleen associated tyrosine kinase inhibitor (SYKi) naive MV4-11 cells (AID 1963823). Further: nearly all actives have a fitted effect of over 40% in size. Particulars: MV4-11 AML viability, CellTiter-Glo luminescence, 72 h; series mostly up to 45 µM. In outline:
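SYK inhibitor-naive MV4-11 cells, 500 per well, exposed to compounds for 72 hr at 37 C, 5% CO2. Viability read as CellTiter-Glo luminescence after 10 min at room temperature.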
For orientation: qHTS replaces the single test concentration by a dilution series.
For the compound `CC(CC12CCCN1C(=O)C1CCCN1C2=O)OC(N)=O` (stereo not drawn), the Potency result is “inactive”.

Take `CC(C(O)/C=C/C(C)(C)O)C1CCC2(C)C3C(=O)C=C4C(CCC(O)C4(C)C)C3(C)CCC12C` (stereo not drawn): the Potency entry was “inactive”.

Turning to `C=CC1C(OC2OC(CO)C(O)C(O)C2O)OC=C(C(=O)OC)C1CC1CC(=O)CC(CCc2ccc(O)cc2)O1` (stereo not drawn), the Potency entry was “inactive”.
